High-throughput results (PubChem BioAssay)
Menin MLL FP TR: inhibitors of human menin-MLL interaction, mutant MLL peptide | actives 0.23% (n = 270,000) | Menin + Texas Red MLL mutant peptide, fluorescence polarization | O00255 | Potency, µM (titrated, usually from 61.6 µM), inactives show top-dose FP activity change, negative = inhibition, most hits filed as inhibitors; active = well fitted inhibition curve with a large enough effect in the polarisation, with a control signal flat, not every such curve was filed as active; inconclusive = small, poorly fitted or top-dose-only effect, or effect the other way, or a change in a side signal; inactive = no such curve, though single readings can be large or run the other way; the % refers to the polarisation; note: potency is the fitted concentration of half-maximal effect; % of control where 0% means no effect
LMNA splice mod: modulators of lamin A splicing. Potency, µM (top dose mostly 46.1 µM), for inactives: top-dose ratio change, negative = inhibition, hits mostly inhibitors. actives 0.01% (n = 200,000). HeLa LMNA splicing GFP/RFP minigene ratio, 48 h. AID 1487; active = well fitted inhibition curve with a large enough effect in the signal ratio, with a control signal flat, not every such curve was filed as active; inconclusive = small, poorly fitted or top-dose-only effect, or effect the other way, or a change in a side signal; the % refers to the signal ratio; note: potency is the fitted concentration of half-maximal effect; % is set by controls: 0 for no effect and ±100 for the full control effect
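S3 HeLa cells stably expressing lamin A-EGFP splicing minigene plus DsRed2, 600 cells/well, 48 h compound exposure at 37C. Laser-scanning cytometry; analysed as GFP (500-530 nm)/RFP (575-640 nm) total intensity ratio; 0.5% DMSO vehicle.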
CXXC DNA block: MLL CXXC-DNA interaction inhibition | Q03164 | MLL-CXXC / FITC-HOXA9 DNA fluorescence polarization | Potency, µM (series often up to 115 µM), for inactives: at the top dose activity change, negative = inhibition, most hits filed as inhibitors | actives 0.037% (n = 290,000) | AID 2662; active = well fitted inhibition curve with a large enough effect in the polarisation, with a control signal flat, not every such curve was filed as active; inconclusive = small, poorly fitted or top-dose-only effect, or effect the other way, or a change in a side signal; inactive = no such curve, though single readings can be large or run the other way; the % refers to the polarisation; note: potency is the fitted concentration of half-maximal effect
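Purified MLL-CXXC (added from a 7 uM solution) was preincubated 5 min at ambient with pinned compounds in 50 mM Tris-HCl pH 7.5, 50 mM NaCl, 1 mM DTT, 0.05% BSA. Fluorescein-labeled HOX-A9 DNA (50 nM solution) followed, 30 min, then polarization read.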
CBFb RUNX1 block: inhibitors of human CBF-beta and RUNX1 interaction; Q01196+Q13951; AlphaScreen CBFb-His/RUNX1-biotin binding, biochemical; Potency, µM (doses to about 59.8 µM), without a hit: top-dose activity, negative = inhibition, hits mostly inhibitors; 230,000 tested, under 10 active; AID 1477; note: % of control where 0% means no effect
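Read-out: AlphaScreen. Format: His-CBF-beta with biotinylated RUNX1 (30 nM each) preincubated 20 min, compound 15 min, Ni-chelate plus streptavidin beads 90 min; room temperature throughout.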
Menin MLL FP FL: displaces fluorescein MLL peptide from human menin; Fluorescence polarization, fluorescein-MLL peptide displacement from menin; FP activity change, % at 61.4 µM; 290,000 tested, under 10 active; active = well fitted curve in the direction sought with a large enough effect in the polarisation, not every such curve was filed as active; inconclusive = small, poorly fitted or top-dose-only effect, or effect the other way, or a change in a side signal; inactive = no such curve, though single readings can be large or run the other way; the % refers to the polarisation; note: % of control where 0% means no effect
MLL CXXC Fl: disrupts human MLL CXXC domain binding to DNA; shares compounds with CXXC DNA block; actives 70% (n = 200); Potency, µM (titrated, usually from 345 µM), inactives show top-dose activity change, negative = inhibition, usual class: inhibitors; MLL CXXC-DNA binding, fluorescein FP; note: potency is the fitted concentration of half-maximal effect; nearly all actives have a fitted effect of over 80% in size
MLL CXXC FP-TR: MLL CXXC-DNA interaction inhibition, Texas Red FP; shares compounds with CXXC DNA block; MLL CXXC-DNA binding, Texas Red fluorescence polarization; Potency, µM (highest dose often 345 µM), for inactives: at the highest dose activity change, negative = inhibition, most hits filed as inhibitors; actives 40% (n = 200); note: potency is the fitted concentration of half-maximal effect; % is set by controls: 0 for no effect and ±100 for the full control effect; nearly all actives have a fitted effect of over 75% in size
MLL CXXC TRF: MLL CXXC-DNA interaction inhibition, HTRF readout. shares compounds with CXXC DNA block. MLL CXXC-DNA binding, HTRF, biochemical. Potency, µM (titrated, usually from 172 µM), without a hit: top-dose activity change, negative = inhibition, actives largely listed as inhibitors. actives 30% (n = 210); note: % is set by controls: 0 for no effect and ±100 for the full control effect; nearly all actives have a fitted effect of over 80% in size
* = called active by the depositor; ? = inconclusive; nt = not tested or not shown; [ ] = dose if it differs, or a comment. This excerpt belongs to a sample that is enriched for hits. Unless noted, calls come from the whole dose curve; as a rule, active = well fitted curve in the direction sought with a large enough effect; inconclusive = small, poorly fitted or top-dose-only effect, or another doubt; inactive = no such curve, though single readings can be large; an effect the other way counts as inactive or inconclusive.

SMILES	Menin MLL FP TR	LMNA splice mod	CXXC DNA block	CBFb RUNX1 block	Menin MLL FP FL	MLL CXXC Fl	MLL CXXC FP-TR	MLL CXXC TRF
N[C@@H](Cc1cc(I)c(O)c(I)c1)C(=O)O	3.4%	-2.4%	6.9%	?	1.0	nt	nt	nt
CCC(CO)NC(=O)[C@@H]1C=C2c3cccc4[nH]cc(c34)C[C@H]2N(C)C1 (stereo partly specified)	-17.4%	-17.7%	35.5µM*	?	?	159µM*	?	24.3%
COc1ccc(/C=C2/C(=O)NC(=O)N(C3CCCCC3)C2=O)cc1CSc1ccccn1	?	7.3%	?	1.1%	26.0	142µM*	142µM*	76.9µM*
CC(c1ncncc1F)[C@](O)(Cn1cncn1)c1ccc(F)cc1F (stereo partly specified)	-8.8%	?	4.1%	nt	4.1	nt	nt	nt
O=C(O)CCn1cc(C=C2C(=O)NC(=S)NC2=O)c(-c2cc3ccccc3oc2=O)n1	11.2%	nt	14.3%	4.5%	?	nt	nt	nt
O=S(=O)(O)F	nt	nt	nt	13.2%[21.7 µM]	nt	nt	nt	nt
CN1C[C@@H](CO)C=C2c3cccc4[nH]cc(c34)CC21 (stereo partly specified)	1.1%	nt	nt	-2.8%	?	nt	nt	nt
O=C(O)Cn1cc(/C=C2\C(=O)NC(=O)N(c3ccc(F)cc3)C2=O)c2ccccc21	36.3%	nt	?	nt	?	?	89.5µM*	?
CNC(=O)Oc1ccc2c(c1)C1(C)CCN(C)C1N2C (stereo unspecified)	-1.7%[24.8 µM]	nt	nt	8.9%[21.7 µM]	-12.6	nt	nt	nt
NC(Cc1cc(O)c(O)cc1O)C(=O)O (stereo unspecified)	?	?	?	nt	?	17.9µM*	?	30.6µM*
Cc1cc(OCC(=O)N[C@@H](Cc2ccccc2)C(=O)O)c2c3c(c(=O)oc2c1)CCCC3	3.5%	nt	-26.1%	nt	-0.6	nt	nt	nt
S=C=Nc1cccc2ccccc12	nt	nt	nt	-1.2%[21.7 µM]	nt	nt	nt	nt
Cc1cc(/C=C2\C(=O)NC(=O)N(c3ccc(Br)cc3)C2=O)c(C)n1-c1cc(C(=O)O)cc(C(=O)O)c1	20.6%	nt	7.94µM*	nt	23.8	17.9µM*	40µM*	38.5µM*
C[C@]12O[C@H](C[C@]1(O)CO)n1c3ccccc3c3c4c(c5c6ccccc6n2c5c31)CNC4=O	?	nt	-4.4%	nt	3.3	nt	nt	nt
CSC[C@H](NC(=O)COc1cc2c(c3oc(=O)c(C)c(C)c13)CCC(C)(C)O2)C(=O)O	-6.0%	nt	?	nt	1.3	?	?	15.8%
COC(=O)Cn1cc(/C=C2\C(=O)NC(=O)N(c3ccc(OC)cc3)C2=O)c2ccccc21	-28.1%	nt	?	nt	?	nt	nt	nt
O=C(O)c1ccccc1-c1c2cc(Br)c(=O)cc-2oc2[c]([Hg])c(O)c(Br)cc12	?	?	?	-7.7%[21.7 µM]	?	0.762µM*	135.6%[154 µM]	23.2µM*
O=C(O)CCn1cc(C=C2C(=O)NC(=S)NC2=O)c(-c2ccccc2)n1	27.6%	nt	31.6µM*	-6.6%	1.9	4µM*	89.5µM*	6.11µM*
COc1cccc2c1C(=O)c1c(O)c3c(c(O)c1C2=O)C[C@@](O)(C(=O)CO)C[C@@H]3O[C@H]1C[C@H](N)[C@H](OC2CCCCO2)[C@H](C)O1 (stereo partly specified)	?	nt	63.1µM*	nt	?	35.6µM*	44.8µM*	-32.9%
Cc1cc(/C=C2\C(=O)NC(=O)N(c3cccc(F)c3)C2=O)c(C)n1-c1cc(C(=O)O)cc(C(=O)O)c1	3.6%	13.7%[46 µM]	15.8µM*	-23.8%	3.9	89.5µM*	?	122µM*
CCn1nc(-c2cccs2)nc2c(=O)n(C)c(=O)nc1-2	?	?	?	?	-11.1	?	?	47.1%
CCCCCCCCCCCCOCCOCCOCCOCCOCCOCCOCCOCCOCCO	?	nt	3.0%	16.2%	-1.5	nt	nt	nt
CCOP(=O)(OCC)O/C(=C/Cl)c1ccc(Cl)cc1Cl	-12.1%	nt	63.1µM*	nt	?	159µM*	-0.3%	-5.7%
CCC1OC2(C)C(O)C(/C=C/C=C/C=C/c3oc(=O)cc(OC)c3C)OC1(C)C2OC(C)=O (stereo unspecified)	6.8%	nt	nt	8.4%	7.9	nt	nt	nt
CCOC(=O)N1CC(C)N(/[N+]([O-])=N/Oc2ccc([N+](=O)[O-])cc2[N+](=O)[O-])CC1C (stereo unspecified)	?	nt	nt	6.2%	-8.9	nt	nt	nt
CN1C(=O)C(=Cc2ccccc2OCc2ccc(C(=O)O)cc2)C(=O)N(C)C1=O	17.4%	nt	20µM*	-6.6%	-3.0	?	142µM*	61.1µM*
